Screening data as filed in PubChem BioAssay.
In the library only some 11% were active in any assay of this set; here they are far more common.
PNC assembly inh: inhibitors of perinucleolar compartment assembly; 140,000 tested, 3.1% active; activity change (PNC), negative = inhibition, % at 10 µM; PC3M PTB-GFP, PNC prevalence imaging, 16 h; hits give low values;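 active means readout at or below -70, meaning at least 70% loss of cells showing the perinucleolar compartment, a nuclear body marking cancer cells; inconclusive means readout between -30 and a set limit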;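 further: plate controls were DMSO wells for no effect and camptothecin positive control wells for full effect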
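Compounds are pinned in duplicate onto adhered PC3M cells stably expressing GFP-tagged PTB and incubated 16 h at 37 C. Cells are then fixed, nuclei stained with Hoechst, and PNC-positive cells counted.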
HPGD block: inhibitors of human 15-hydroxyprostaglandin dehydrogenase (HPGD); P15428; purified HPGD, NADH fluorescence kinetic, PGE2 substrate; Potency, µM, for inactives: at the highest dose activity change, negative = inhibition, usual class: inhibitors; 150,000 tested, 4.3% active; AID 894; further: potency means the concentration at half of the fitted maximal effect
Target sequence (P15428 whole entry, looked up): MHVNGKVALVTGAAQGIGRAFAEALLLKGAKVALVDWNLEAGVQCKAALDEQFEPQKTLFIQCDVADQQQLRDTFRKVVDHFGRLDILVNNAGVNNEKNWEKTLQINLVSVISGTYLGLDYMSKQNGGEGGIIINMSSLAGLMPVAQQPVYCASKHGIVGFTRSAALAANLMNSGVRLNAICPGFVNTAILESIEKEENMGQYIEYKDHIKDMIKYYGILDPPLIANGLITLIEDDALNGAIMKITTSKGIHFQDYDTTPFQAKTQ
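20 nM HPGD preincubated 15 min at room temperature with compound in 50 mM Tris-HCl pH 8, 0.01% Tween 20. Started with 1 mM NAD+ and 30 uM prostaglandin E2; NADH fluorescence (360/450 nm) read 5 times over 30-s intervals, last minus first.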
ALDH1A1 inh: inhibitors of human aldehyde dehydrogenase 1A1 | P00352 | Purified ALDH1A1, NADH fluorescence, propionaldehyde substrate | Potency, µM (series often up to 75.3 µM), inactives show top-dose activity, negative = inhibition, most hits filed as inhibitors | 220,000 tested, 7.3% active | AID 1030;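 further: potency means the concentration at half of the fitted maximal effect; plate controls were no enzyme wells and a reference inhibitor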
* = called active by the depositor; ? = inconclusive; . = no result shown; [ ] = remark or other dose. Unless noted, the call rests on the fitted dose curve; in most records, active means well fitted inhibition curve with a large enough effect (not every such curve was filed as active); inconclusive means small, poorly fitted or top-dose-only effect, or another doubt; inactive means no such curve, though single readings can be large or run the other way. Unless noted, on the % scale 0 is the no-effect control and ±100 the full control effect.

SMILES	PNC assembly inh	HPGD block	ALDH1A1 inh
Cc1ccc(C(=O)OCC(=O)c2ccc(Cl)s2)s1	10	16µM*	?
O=C(Nc1sc2c(c1C(=O)N1CCOCC1)CCCCC2)c1cccnc1	.	.	22µM*
Cc1ccc(NC(=O)/C=C/c2ccc([N+](=O)[O-])s2)c(C)c1	-98*	-18%	-8%
c1ccc(-c2nc3ccccc3nc2-c2ccccn2)nc1	-86*	-14%	3%
OCC1OC([S-])[C@H](O)C(O)C1O.[Au+] (some centres not stated)	.	-25%	?
O=C(NCc1ccco1)c1sc2cc(Cl)ccc2c1Cl	-11	16µM*	20µM*
COc1ccc(C(C)=O)cc1COC(=O)c1cnc(Cl)c(Cl)c1	.	.	1.4µM*
O=C(Nc1ccc(Cl)cn1)c1ccc([N+](=O)[O-])o1	.	.	-4%
O=C(Nc1ccc2c(c1)OCO2)c1ccc(CN2CCOCC2)cc1	-28	1%	-1%
C[C@]12CCC(=O)C=C1CCC1C2C(=O)C[C@]2(C)C1CC[C@]2(O)C(=O)CO (some centres not stated)	.	-4%	5%
CC(=O)N(\C=C/C=C/C=C1\Sc2ccccc2C1=O)c1ccccc1	.	.	18µM*
OB(O)c1csc2ccccc12	.	-5%	0%
COC(=O)C1=C(C)NC(=O)/C1=C\c1cc(C)n(-c2ccccc2F)c1C	.	.	16µM*
Cc1ccc(NC(=O)Cn2cnc3cc([N+](=O)[O-])ccc3c2=O)cc1	.	.	4%
CCCCn1cnc2c(sc3nc4c(cc32)CSC(C)(C)C4)c1=O	-27	-17%	1.1µM*
Nc1cc(C(F)(F)F)ccc1C(=O)O	-3	?	?
CN1c2ccccc2C(C)(C)C12CC(CCl)=NO2 (configuration not stated)	27	-28%	?
CCC(C(=O)NC(C)CCc1ccccc1)n1nc(C)n2c(cc3occc32)c1=O (configuration not stated)	?	-12%	9%
C=CCN1C(=O)C(C)(C)Nc2ccccc21	?	-6%	-4%
O=C(c1cccc(Oc2ccccc2)c1)N1CCN(c2ccccn2)CC1	.	.	-12%
CCN1C(=O)c2cccc3c(S(=O)(=O)NCc4ccco4)ccc1c23	-21	-6%	?
COc1cc2oc(-c3ccccc3)cc(=O)c2cc1O	.	-3%	?
Cc1ccc(NC(=O)Cn2c(O)c(N=NS(=O)(=O)c3ccc(C)cc3)c3ccccc32)cc1	?	-6%	0.35µM*
Cc1ccsc1/C=N\NC(=O)c1n[nH]c2c1CCC2	?	-30%	-7%
O=C(CN1CCN(C(=O)N2CCOCC2)CC1)Nc1ccc(Br)cc1	20	-7%	18µM*
SMILES	PNC assembly inh	HPGD block	ALDH1A1 inh
COc1ccc(Cc2nnc(SCC(=O)N3CCCC3)o2)cc1	.	.	3%
COc1ccc(-c2nnc(SCC(=O)N3CCCCC3)o2)c(OC)c1	19	?	?
C(CCc1nnc2c(n1)CCCC2)Cc1nnc2c(n1)CCCC2	.	-2%	12%[13.5 µM]
N#Cc1c(-c2ccccc2)ccn(Cc2ccc(Cl)cc2)c1=O	-5	-20%	?
Cc1ccc(C(=O)NNC(=O)CSc2nnc(-c3ccncc3)n2-c2ccc(C)cc2)cc1	15	-13%	-4%
O=C(CCc1nnc(CCCCc2ccccc2)o1)N1CCC(N2CCCC2)CC1	.	.	-1%
COCc1cnc(C)nc1N	.	.	1%
CCOc1ccc(CN2CCCC(CNC(=O)c3ccc(F)cc3)C2)cc1CO (configuration not stated)	.	.	2%
CSc1nc2ccc(NS(=O)(=O)c3ccc([N+](=O)[O-])cc3)cc2s1	.	.	5%
CCOC(=O)c1c(C)[nH]c(C)c1C(=O)CSc1nnnn1-c1ccccc1	20	-3%	32µM*
COc1ccc(C(=O)NCC2CCCO2)cc1 (configuration not stated)	22	13µM*	6%
CCN(CC(=O)Nc1ccccc1OC)CC(=O)Nc1ccccc1C(F)(F)F	.	.	0%
COC(=O)[C@@H]1C[C@@]2(O)[C@H](O)[C@H](O)[C@H](O)C[C@H]2N1Cc1ccc(N2CCN(C)CC2)cc1	.	-17%	22µM*
O=C(N/N=C/c1cc2ccccc2nc1Cl)c1ccncc1	.	.	-2%
COc1ccccc1C(=O)NNC(=S)Nc1ccccc1	.	.	0%
CN(C)CCCSc1nc2ccccc2[nH]1	.	2%	21%[13.5 µM]
COc1ccccc1CN1CCC2(CC1)CCN(C(=O)c1ccco1)CC2	.	-1%	?
COCCNC(=O)CSC1=N/C(=C/c2ccc(Cl)c(Cl)c2)C(=O)N1c1ccccc1F	60	?	?
COCC(C)NC(=O)Cc1ccc(F)cc1 (configuration not stated)	18	-18%	13%
Cc1sc2nc(C(C)C)nc(SCC(=O)N3c4ccccc4CC3C)c2c1C (configuration not stated)	-97*	-4%	-1%
Cc1ccc(C(=O)CNc2ccc(Br)cc2)cc1	47	-24%	18µM*
CCN1C(=O)/C(=C/c2ccc(C)o2)N(C)C1=S	?	?	1.6µM*
CC(C)Oc1ccc(OCCCN2CCCCCC2)cc1	-18	-4%	-14%
CCCC(=O)OC1(C(=O)CO)CCC2C3CCC4=CC(=O)CCC4(C)C3C(O)CC21C (configuration not stated)	.	1%	15%
COc1ccc(CNC(=S)Nc2ccccc2-c2ccccc2)cc1	.	.	22µM*
SMILES	PNC assembly inh	HPGD block	ALDH1A1 inh
C[N+]12CCC(CC1)[C@@H](OC(=O)C(O)(c1ccccc1)c1ccccc1)C2	.	-2%	-2%[20.9 µM]
CCn1c2ccccc2c2cc(NC(=O)CSc3nnnn3-c3ccccc3)ccc21	6	-5%	-8%
COc1ccc2[nH]cc(CC(=O)O)c2c1	-17	-17%	-6%
O=C(CCc1ccccc1)Nc1cc2c(cc1Cl)OCCO2	-109*	?	2%
NC1=NC(=O)/C(=C\c2ccc(O)c([N+](=O)[O-])c2)S1	.	.	-16%
Nc1nc2n(n1)C(c1ccc(Cl)cc1)CC(c1ccc(F)cc1)N2 (configuration not stated)	-119*	-7%	2%
CCOC(=O)c1[nH]c2ccc(Br)cc2c1NC(=O)CCN1CCCC(C)(C)C1	33	-20%	?
COc1ccc(C(=O)Nc2nccs2)cc1OC	20	-19%	3%
CCCCc1nc2c(c3c1C[C@H](C)OC3)CN(C(=O)C1CC1)CC2	.	-1%	6%[13.5 µM]
CNC(=O)CSc1nnc(-c2ccco2)n1-c1ccccc1OC	33	-5%	20µM*
COc1cc2cc[n+]3cc4c(OC)c(OC)ccc4cc3c2cc1OC	.	-24%	-2%
O=C(NCc1ccccc1Cl)C1CCN(C(=O)c2sccc2-n2cccc2)CC1	60	-5%	1.4µM*
